A selection: hits, their analogues and other compounds. The true share with any hit is near 2.9%.
Beta2AR agonist = beta2AR agonists driving receptor internalization, primary screen, cell-based, FAP fluorogen, flow cytometry; Beta-2 adrenergic receptor (Homo sapiens), P07550; Am2.2-beta2AR cells; response, % (test concentration not listed); hit rate 0.43% among 340,000; AID 504454, 2011;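 active = response above a set limit, near 3 SD of response in nonfluorescent compounds, cut at about 42% in these data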
NadD inh = inhibitors of S. aureus NadD, primary screen, biochemical, colorimetric, uHTS | purified NadD enzyme, colorimetric absorbance read-out | inhibition, % at 20 µM | hit rate 0.78% among 360,000 | AID 602399, 2012; in the data active = inhibition above about 26%
PP1 inh = PP1-alpha phosphatase inhibitors, primary screen, counter-screen for PP5 inhibitor project, biochemical, fluorescence, OMFP substrate, single point | Serine/threonine-protein phosphatase PP1-alpha catalytic subunit (Homo sapiens), P62136 | purified PP1alpha | inhibition, % at 6.7 µM | hit rate 0.9% among 320,000 | AID 2235, 2010;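 active = inhibition above the mean inhibition of all tested compounds plus 3 SD, computed separately for each screening campaign, cut at about 15% in these data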
Exocytosis inh = LAMP-1 surface exposure blockers, TALL-104 cells – cell-based, flow cytometry, MLPCN library, primary screen; TALL-104 LAMP-1 surface exposure; cells stimulated with thapsigargin and PMA; inhibition, % at 10 µM; hit rate 0.66% among 360,000; AID 651702, 2012;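 active = inhibition above about 55%, limit read from the data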
GRK2 aptamer HTS = compounds blocking aptamer binding on GRK2 – biochemical, human GRK2, bead flow cytometry, HTS, primary screen; Beta-adrenergic receptor kinase 1 (Homo sapiens), P25098; FAM-aptamer displacement from GRK2; inhibition of aptamer binding, % at 10 µM; hit rate 0.59% among 330,000; AID 488847, 2010;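 active = inhibition of aptamer binding above 40%, roughly 3 SD of noise, on plates passing a quality check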;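 note: median bead fluorescence of bound FAM aptamer so fluorescent compounds give negative values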
Target sequence (P25098 whole entry, looked up): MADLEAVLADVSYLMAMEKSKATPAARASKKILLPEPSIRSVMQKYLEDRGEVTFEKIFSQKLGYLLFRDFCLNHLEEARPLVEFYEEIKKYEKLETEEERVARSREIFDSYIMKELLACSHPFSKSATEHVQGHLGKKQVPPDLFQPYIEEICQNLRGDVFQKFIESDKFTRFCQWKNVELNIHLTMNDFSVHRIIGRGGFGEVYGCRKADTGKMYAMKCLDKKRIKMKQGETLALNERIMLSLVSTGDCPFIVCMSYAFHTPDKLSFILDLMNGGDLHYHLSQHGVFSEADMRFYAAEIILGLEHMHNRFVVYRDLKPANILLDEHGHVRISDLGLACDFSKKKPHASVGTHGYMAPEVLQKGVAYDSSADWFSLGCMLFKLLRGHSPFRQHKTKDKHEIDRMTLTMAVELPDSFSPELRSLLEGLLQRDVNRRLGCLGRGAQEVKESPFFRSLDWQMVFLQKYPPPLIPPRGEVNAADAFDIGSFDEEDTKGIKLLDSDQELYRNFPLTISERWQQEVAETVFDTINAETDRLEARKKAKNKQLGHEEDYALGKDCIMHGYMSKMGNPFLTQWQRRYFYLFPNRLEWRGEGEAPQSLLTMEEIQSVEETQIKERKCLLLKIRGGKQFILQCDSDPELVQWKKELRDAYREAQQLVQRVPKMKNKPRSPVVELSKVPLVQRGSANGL
GRK2 CP1 = GRK2 aptamer-displacing inhibitors, retest, confirmation, biochemical, cherry pick 1, bead flow cytometry; shares compounds with GRK2 aptamer HTS; bead-bound GRK2, FAM-aptamer displacement; aptamer displacement, % at 10 µM; hit rate 4% among 2,000;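 active = aptamer displacement above 40%, near three times the noise of non-fluorescent compounds, on plates passing quality checks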;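 note: negative values mostly reflect intrinsic compound fluorescence rather than true enhancement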
Aptamer quench = quenches fluorescent RNA aptamer, GRK2 hit artifact; shares compounds with GRK2 aptamer HTS; Fluorescent RNA aptamer beads, quenching, flow cytometry; hits give high values; fluorescence change (kMESF span), kMESF (test concentration not listed); 110 tested, under 10 active;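 active = compounds whose bead fluorescence drops by more than 37 kMESF across the dose range, marking them as dye quenchers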
Aptamer quench SP = quenches fluorescent RNA aptamer, GRK2 hit artifact; fluorescence response (% of DMSO), % at 10 µM; shares compounds with GRK2 aptamer HTS; 2,000 tested, under 10 active; Carboxyfluorescein RNA aptamer on beads, flow cytometry quenching; hits give low values; AID 504580;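 active = compounds that quench the bead-bound fluorescent RNA probe, cutting fluorescence to under half of the solvent control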;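 note: counterscreen run without GRK2 so only probe quenching by compound is measured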
GRK2 confirm 2 = GRK2 aptamer-displacing inhibitors, hit retest, confirmation, biochemical, cherry pick 2, bead flow cytometry; 360 tested, under 10 active; inhibition of aptamer binding, % at 10 µM; shares compounds with GRK2 aptamer HTS; bead-bound GRK2, FAM-aptamer displacement;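 active = inhibition of aptamer binding above 40%, about triple the noise seen with nonglowing compounds, on plates passing quality control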;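 note: negative values mostly come from compounds that fluoresce themselves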
Aptamer quench3 = fluorescence quenching of FAM-labeled RNA aptamer, dose response, artefact control for GRK2 aptamer inhibitor project, biochemical, flow cytometry, cherry pick 2; Streptavidin beads; 25 tested, under 10 active; change in fluorescence (kMESF span), kMESF (test concentration not listed); shares compounds with GRK2 aptamer HTS; AID 504819, 2011;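 active = compounds quenching the bead-bound labeled aptamer, with fluorescence dropping by more than 37 kMESF over the dose range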
FAM quench CP2 = quenches fluorescent RNA aptamer, GRK2 hit artifact. shares compounds with GRK2 aptamer HTS. AID 588494. carboxyfluorescein RNA aptamer beads, flow cytometry quenching; hits give low values. fluorescence response vs DMSO, % at 10 µM. 360 tested, under 10 active;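 active = response vs DMSO under 50%, meaning signal dropped by over half, treated as fluorescence quencher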;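 note: labelled aptamer on streptavidin beads without GRK2 as a quench counter-screen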
FAM quench PS1 = quenchers of FAM-labeled RNA aptamer fluorescence, dose response, artefact control for GRK2 aptamer binding project, biochemical, powder set 1, flow cytometry; 35 tested, under 10 active; Bead-bound FAM RNA aptamer fluorescence quenching; hits give low values; shares compounds with GRK2 aptamer HTS; fluorescence ratio to DMSO, % at 11.1 µM;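 active = compounds that dim the fluorescent label, raw bead signal shifting by over 33 units between lowest and highest dose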
Large screens that a line does not name were inactive (follow-up assays come after a bar, where shown).

O=C(c1cccc(Br)c1)N1CCN(S(=O)(=O)N2CCCCC2)CC1	none
O=C(O)COc1ccc(/C=N/NC(=O)c2cn(-c3ccccc3)nc2-c2ccccc2)cc1	none
Cc1cc(=O)[nH]c(SCC(=O)NCc2ccco2)n1	GRK2 aptamer HTS 54.0 | GRK2 CP1 94.4 | Aptamer quench inactive | Aptamer quench SP inactive | FAM quench PS1 inactive
C=CCOc1ccc2ccccc2c1CNn1c(C)n[nH]c1=S	GRK2 aptamer HTS 78 | GRK2 CP1 inactive | Aptamer quench SP inactive
CCOC(=O)c1sc(NCc2ccco2)c(-c2nc3ccccc3s2)c1N	GRK2 aptamer HTS 68.0 | GRK2 CP1 70.1 | Aptamer quench inactive | Aptamer quench SP inactive
O=C(O)c1c2c(nc3ccccc13)/C(=C/c1ccc(O)cc1)CC2	GRK2 aptamer HTS 67 | GRK2 CP1 50 | Aptamer quench inactive | Aptamer quench SP inactive
CCOC(=O)c1ccc2nc(NC(=O)C(C)C)sc2c1	GRK2 aptamer HTS 62.0 | GRK2 CP1 inactive | Aptamer quench SP inactive
COc1ccc(N2CCCC2)c(NC(=O)COc2ccccc2Cl)c1	none
Cc1ccc2c(nc3s/c(=C\c4ccc(-c5ccccc5C(=O)O)o4)c(=O)n32)c1C	GRK2 aptamer HTS 49 | GRK2 CP1 inactive | Aptamer quench SP inactive
CC1CCN(c2nc(CN3CCCCC3)nc3scc(-c4ccccc4)c23)CC1	none | GRK2 CP1 inactive | Aptamer quench SP inactive
NC(=O)CC(NC(=O)Cc1ccc(Br)cc1)c1ccc(NCCc2ccc(Cl)cc2)c([N+](=O)[O-])c1 (centres undefined)	none (no result: PP1 inh, GRK2 aptamer HTS)
CC12CCC3C(CCC4N(CCO)CCC34C)C1CCC2O (centres undefined)	GRK2 aptamer HTS 49 | GRK2 CP1 inactive | Aptamer quench SP inactive
CN1CCN(c2ccc(-c3cccc(NC(=O)COc4ccccc4)c3)nn2)CC1	none | GRK2 CP1 inactive | Aptamer quench SP inactive
O=S(=O)(Nc1nc2cc3c(cc2nc1Cl)OCCO3)c1ccccc1	GRK2 aptamer HTS 48 | GRK2 CP1 inactive | Aptamer quench SP inactive
CCc1cccc(NC(=O)CCS(=O)(=O)c2ccc(Br)cc2)c1	GRK2 aptamer HTS 93 | GRK2 CP1 73 | Aptamer quench inactive | Aptamer quench SP inactive | Aptamer quench3 inactive
CC(C)N(CCn1c(SCC(=O)Nc2cccnc2Cl)nc2ccccc2c1=O)C(C)C	GRK2 aptamer HTS 42 | GRK2 confirm 2 inactive | FAM quench CP2 inactive
CC(Cl)C(=O)Nc1ncc(C(F)(F)F)cc1Cl (centres undefined)	GRK2 aptamer HTS 52 | GRK2 CP1 inactive | Aptamer quench SP inactive
NC(=O)c1ccc(NC(=O)COC(=O)/C=C/c2ccc(Br)o2)cc1	GRK2 aptamer HTS 44 (no result: PP1 inh) | GRK2 CP1 inactive | Aptamer quench SP inactive
Cc1csc(SCC(=O)NCc2ccccc2)n1	none
O=C(Nc1cccc(-c2ccc(N3CCOCC3)nn2)c1)c1ccc(F)cc1F	none | GRK2 CP1 inactive | Aptamer quench SP inactive
O=C(c1ccccc1)c1c2c(cc3sc4ccccc4[n+]13)-c1cccc3cccc-2c13	Exocytosis inh 88, GRK2 aptamer HTS 76 | GRK2 CP1 70 | Aptamer quench inactive | Aptamer quench SP inactive
CSc1ccc(OC2(C)CCN(Cc3ccc(OC(F)(F)F)cc3)C2)cc1 (centres undefined)	none (no result: Beta2AR agonist, PP1 inh, GRK2 aptamer HTS)
COc1ccc(C(=O)NC(=S)Nc2ccc(S(=O)(=O)Nc3cc(OC)ncn3)cc2)cc1	none
COC(=O)c1ccc(NC(=O)CCS(=O)(=O)c2ccc(Br)cc2)cc1	GRK2 aptamer HTS 58 | GRK2 CP1 inactive | Aptamer quench inactive | Aptamer quench SP inactive | Aptamer quench3 inactive | FAM quench PS1 inactive
O=C1NC(=O)/C(=C\c2ccc(O)cc2O)S1	GRK2 aptamer HTS 76 | GRK2 CP1 inactive | Aptamer quench SP inactive
COc1ccc(NC(=O)CC2C(=O)Nc3ccccc3N2CC(=O)N2CCCC2)cc1 (centres undefined)	none
CC1CCCC(NC(=S)Nc2cccc(S(=O)(=O)N(C)C)c2)C1C (centres undefined)	none
COc1ccc(CCNC(=O)C(=O)NCC2OCCN2S(=O)(=O)c2cc(F)ccc2F)cc1OC (centres undefined)	GRK2 aptamer HTS 78 | GRK2 CP1 inactive | Aptamer quench SP inactive
CCOc1ncccc1C(=O)OCC(=O)Nc1ccc2c(c1)CCC2	none (no result: PP1 inh) | GRK2 CP1 inactive | Aptamer quench SP inactive
COc1cccc(CNC(=O)c2cc(S(=O)(=O)N3CCOCC3)cn2C)c1	none
S=C1NC2CCCCC2N1 (centres undefined)	none
O=C(NCc1ccccc1)c1cccc(COc2ccccc2Cl)c1	none | GRK2 CP1 inactive | Aptamer quench SP inactive
CN(CC(=O)Nc1ccccc1Cl)C(=O)Cn1cc(C(F)(F)F)ccc1=O	GRK2 aptamer HTS 65 | GRK2 CP1 inactive | Aptamer quench SP inactive
O=C(C1CCN(c2ccc(N3CCOCC3)nn2)CC1)N1CCc2ccccc2C1	none | GRK2 CP1 inactive | Aptamer quench SP inactive
Cc1cccc(OCc2nn[nH]n2)c1C	none

Source: PubChem (several laboratories)
